This note sets out measurements from PubChem BioAssay AID504332 (National Center for Advancing Translational Sciences (NCATS), 2011).

About 31,000 (8.9%) of roughly 350,000 compounds were called active. Roughly 15% stayed inconclusive and do not appear here. For the sample, actives were picked, then their nearest neighbours and some compounds at random. A number with no mark means an inactive call. The call rests on the fitted dose curve; in most records, active means well fitted inhibition curve with a large enough effect; inconclusive means small, poorly fitted or top-dose-only effect; inactive means no such curve, though single readings can be large or run the other way.
On the % scale 0 is the no-effect control and ±100 the full control effect; potency means the concentration at half of the fitted maximal effect.

This experiment deals with Histone-lysine N-methyltransferase EHMT2 (Homo sapiens) (UniProt Q96KQ7). Nature of the experiment: qHTS Assay for Inhibitors of Histone Lysine Methyltransferase G9a. Further: nearly all actives have a fitted effect of over 75% in size. As to conditions: G9a H3K9 monomethylation, AlphaScreen, 2 h; series mostly up to 59 µM; activity, negative = inhibition: at the top concentration. The method in brief: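 Signal arises when biotinylated H3K9 peptide, once monomethylated, bridges streptavidin donor and antibody-captured acceptor beads. Enzyme at 20 nM was preincubated 15 min with test compounds; peptide 500 nM and SAM 20 uM then reacted for 2 h.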
Sequence of Histone-lysine N-methyltransferase EHMT2 (Homo sapiens) (Q96KQ7 913-1193 limits assumed): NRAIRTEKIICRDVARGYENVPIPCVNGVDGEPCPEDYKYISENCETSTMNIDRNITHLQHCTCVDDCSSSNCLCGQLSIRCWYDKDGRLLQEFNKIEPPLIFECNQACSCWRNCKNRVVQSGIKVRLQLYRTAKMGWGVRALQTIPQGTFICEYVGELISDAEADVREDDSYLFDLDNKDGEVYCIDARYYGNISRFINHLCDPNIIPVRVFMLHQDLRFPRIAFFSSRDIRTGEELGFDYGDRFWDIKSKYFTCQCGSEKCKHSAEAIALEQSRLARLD
For orientation: Quantitative high-throughput screening tests each substance at several concentrations.
Consider `O=C(Cn1c(=O)n(Cc2cccs2)c(=O)c2cccnc21)Nc1ccc(F)cc1`, for which the “activity, negative = inhibition” value was 4.79%.
In the case of `Cc1cc(C(=O)N/N=C/c2ccccn2)c2ccccc2n1`, the Potency was 12.6 µM (active).
With `Cc1ccccc1CN1C[C@@H]2C[C@@H](c3cn(C)nc3-c3ccccc3)N3CCC[C@@]23C1=O`, the Potency is 10 µM (active).
With `CN1CCCN(S(=O)(=O)c2ccc3c(c2)OCCO3)CC1`, the “activity, negative = inhibition” value was 76.4%.
The same measure, in the same setting: the result for `COc1ccc(OCC(=O)NCCc2ccc(S(N)(=O)=O)cc2)cc1` reads -7.3%; that for `NS(=O)(=O)c1ccc(NC(=S)NC(=O)c2cccc(Br)c2)cc1`, -4.74% [at 102 µM].
In the case of `Cc1cccc(C2=N/C(=C/c3cccs3)C(=O)O2)c1`, the “activity, negative = inhibition” value is -37.5% [at 102 µM].
`CCCCN(C(=O)CSCC(=O)Nc1ccc(OC)cc1)c1c(N)n(CCC)c(=O)[nH]c1=O`: the activity, negative = inhibition was 19.8% [at 2.33 µM].
As for `CCCCCCn1nnc2sc(-c3ccccc3)cc2c1=O`, the “activity, negative = inhibition” value was 51.4%.
On the same count and under the same terms, the result for `COc1ccc(CCn2c(-c3ccco3)nc3nc4ccccc4nc32)cc1OC` reads -36.8% [at 12.7 µM].
On to `COc1ccc(-c2nnc(SCC(=O)c3cccs3)o2)c(OC)c1`, for which the “activity, negative = inhibition” value is -1.85% [at 102 µM].
For `O=C1C2CCCN2C(=O)N1CCCCN1CCN(c2cccc(C(F)(F)F)c2)CC1` (centres undefined), the “activity, negative = inhibition” value was 2.49% [at 0.501 µM].
Take `CCOC(=O)c1c(C)[nH]c(C)c1S(=O)(=O)N1CCCC(C(=O)NCc2ccccc2Cl)C1` (centres undefined): the “activity, negative = inhibition” value was -29.4%.
In the case of `Cc1cc(C)c2oc(-c3cccc(NC(=O)c4cccc(F)c4)c3C)nc2c1`, the “activity, negative = inhibition” value is -3.15%.
`O=c1onc(-c2cccs2)n1Cc1ccccc1`: the “activity, negative = inhibition” value was 1.14% [at 12.7 µM].
For `CCOC(=O)c1sc(NC(=O)CSc2nnc(-c3ccco3)o2)c(C(=O)OCC)c1C`, the “activity, negative = inhibition” value was -13.7%.
On the same count and under the same terms, with `C/C(=N\N)c1c(-c2ccccc2)c2cc(Br)ccc2[nH]c1=O` the figure was 0.552% [at 102 µM].
On the same count and under the same terms, with `CCCCOc1ccc(CNC(=O)c2ccc3c(c2)N(C)C(=O)C2CCCCN32)cc1` (centres undefined) the figure was 0.427%.
On the same count and under the same terms, the result for `COc1cc(C(=O)Nc2ccc(-n3c(C)nc4ccccc4c3=O)cc2)cc(OC)c1OC` reads 2.32%; that for `CC(=O)c1nn(-c2ccc(OC(F)(F)F)cc2)nc1Nc1ccccc1`, 9.69%.
In the case of `COc1cc(C(=O)OCC(=O)N(CC(C)C)C2CCS(=O)(=O)C2)ccc1OCC(C)C` (centres undefined), the “activity, negative = inhibition” value is -31.5% [at 102 µM].
`CCOc1cc(C(=O)Nc2nnc3n2CCS3)cc(OCC)c1OCC`: the “activity, negative = inhibition” value is 35.3%.
Still for that read-out and setting: with `COC(=O)c1ccc(C2CC(=O)Nc3cc(OC)c(OC)cc32)cc1` (centres undefined) the figure was 14.9%; with `CCOc1ccc(N2C(=O)CSC2=NC#N)cc1`, -16.5% [at 12.7 µM]; with `CCc1ccc(NC(=O)N2CCc3ccccc3C2)cc1`, 36.1% [at 102 µM].
In the case of `C/C(=N/NC(=O)c1ccc(Br)o1)c1ccc(C)o1`, the “activity, negative = inhibition” value is 3.1%.
Take `CC(OC(=O)c1ccc2ccccc2n1)C(=O)c1ccccc1` (centres undefined): the “activity, negative = inhibition” value is 27.2% [at 102 µM].
`O=C(Cc1cccs1)Nc1nnc(SCc2ccc(F)cc2)s1`: the activity, negative = inhibition is 17.6% [at 102 µM].
Regarding `COc1cc(/C=N/O)ccc1OCc1ccc([N+](=O)[O-])cc1`, the “activity, negative = inhibition” value was -5.67%.
For the compound `CC(C(=O)Nc1ccc(O)c(C(=O)O)c1)N1C(=O)/C(=C/c2cccs2)SC1=S` (centres undefined), the Potency is 35.5 µM (active).
Consider `Cn1c(=O)[nH]c(=O)c2c1nc(NCCc1ccccc1)n2Cc1ccc(F)cc1`, for which the “activity, negative = inhibition” value is 7.33%.
Turning to `COCC1CCN(C(=O)CCc2nnc(C3(c4ccc(Cl)cc4)CCC3)o2)C1` (centres undefined), the activity, negative = inhibition is 11% [at 102 µM].
In the case of `COc1ccc(-c2nnc(SC(=O)N3c4ccccc4Sc4ccccc43)o2)cc1`, the Potency was 17.8 µM (active).
Turning to `Cc1nn(-c2ccccc2)c(C)c1C(=O)OCC(=O)NC(=O)NC1CCCCC1`, the “activity, negative = inhibition” value was 14.9%.
Take `CCCCn1c(N)c(N(Cc2ccccc2OC)C(=O)COc2cc(C)ccc2Cl)c(=O)[nH]c1=O`: the “activity, negative = inhibition” value is -35.7% [at 102 µM].
Turning to `CCOc1ccc(NS(=O)(=O)c2ccc(C(=O)NCC(c3ccccc3OC)N3CCCC3)cc2)cc1` (centres undefined), the Potency was 1.26 µM (active).
`Cc1ccc(C(=O)N/N=C\c2cc(Br)c(Br)o2)cn1`: the Potency is 50.1 µM (active).
`CN(CC(=O)NCC(c1ccccc1)N1CCCC1)S(=O)(=O)c1ccc(Cl)cc1` (centres undefined): the “activity, negative = inhibition” value is -5.36% [at 12.7 µM].
For `Cc1cc(C)c[n+](-c2nc3ccccc3nc2[N-]S(=O)(=O)c2cccs2)c1`, the “activity, negative = inhibition” value was 17.1%.
With `COCCn1cnnc1SCC(=O)Nc1cccc(S(=O)(=O)N2CCCCC2)c1`, the “activity, negative = inhibition” value was -9.19% [at 12.7 µM].
For the compound `O=C(NCc1ccco1)C(=O)c1cn(CC(=O)N2CCCCCC2)c2ccccc12`, the Potency was 50.1 µM (active).
In the case of `O=C(CN1CCN(c2ccc(F)cc2)CC1)Nc1cccc(C(F)(F)F)c1`, the Potency was 50.1 µM (active).
As to `CCCCC(=O)Nc1ccc2c(c1)OCCO2`, the “activity, negative = inhibition” value is -36.9%.
As to `CCC1C(=O)NCCN1C(=O)c1ccc2nc(Cc3ccc(OC)cc3)oc2c1` (centres undefined), the activity, negative = inhibition was -13.6% [at 102 µM].
As for `S=C(NCCc1ccccc1)NCC1CCCO1` (centres undefined), the “activity, negative = inhibition” value is -8.01%.
As to `COc1ccc(S(=O)(=O)N2CCC(C(=O)N3CCc4ccccc4C3)CC2)cc1OC`, the “activity, negative = inhibition” value was -13.7%.
On the same count and under the same terms, the result for `Cc1ccc(CNC(=O)c2c(O)nc3c(C)cccn3c2=O)cc1` reads -10.5%; that for `Cc1oc2ncnc(N3CCCCC3)c2c1C(=O)N1CCN(c2cccc(Cl)c2)CC1`, -29.8%.
On to `O=C(Nc1cn(-c2ccccc2)nc1-c1ccccc1)c1ccccc1`, for which the “activity, negative = inhibition” value is -4.14%.
